For 39 molecules, growth results are on record in PubChem BioAssay (NCI).

The panel holds about 83,000 compounds, 20% with a hit somewhere; the sample as a whole holds those more often.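 Negative percent growth values reflect cell death: -40 means 40% of the cells present at the start died, and -100 means all died.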 Unmarked numbers belong to inactive results. Calls of active or inactive are those of the source. The calls were made as follows: active = growth percent below 10; inactive = the rest.

One assay concerns MDA-MB-435 melanoma. Kind of assay: NCI-60 one-dose screen, 48 h (100 = growth as untreated, 0 = no growth, -100 = all killed). The following applies: 10 µM unless noted.
On to `CCN1C(=O)N(CC)C2C1NN=c1s/c(=C\c3cc4ccccc4[nH]3)c(=O)n12` (stereo not drawn), for which the growth was -9.5% (active).
As to `CCN(CC)CCCNCc1cc(-c2ccccc2)nc2cc(Cl)ccc12`, the growth was -39.7% (active).
Take `CC[C@H](CC[C@@H](C)[C@H]1CC[C@H]2[C@@H]3CC[C@@H]4CC(=O)/C(=C\c5ccncc5)C[C@]4(C)[C@H]3CC[C@]12C)C(C)C`: the growth is 101%.
The same measure, in the same setting: under `CCN(CC)c1ccc(/C=N\NC(=O)c2cccc(Nc3ccnc(C(F)(F)F)c3)c2)c(O)c1` stands 15.4%; under `Cc1cscc(C)c1=S`, 104%.
As for `COC(=O)/C=C1/SC(=Nc2cccc(Cl)c2)N(CCc2c[nH]c3ccc(O)cc23)C1=O`, the growth is 15.9%.
Same read-out and setting: to `O=C(CCCCCCCCC(=O)N/N=C\c1cc(Cl)ccc1O)N/N=C\c1cc(Cl)ccc1O` belongs 38.1%.
As to `COc1ccc(/C=C/C(=O)c2cc3c(N)c(C(=O)Nc4ccc(OC)cc4)sc3nc2C)cc1`, the growth is -23% (active).
The same measure, in the same setting: under `CCCCCCOC(=O)CC1=C(C)/C(=C/c2[nH]c(-c3ccc[nH]3)cc2OC)N=C1C` stands -82.4% (active); under `Cc1ccc(O)c(NC(=O)c2ccc(CNc3ccnc(C(F)(F)F)c3)cc2)c1`, 39.6%.
On to `O=C1/C(=C/c2ccc(Br)cc2)COc2ccc(O)c(O)c21`, for which the growth is -24.4% (active).
With `O=C(/C=C/C12c3ccccc3C(c3ccccc31)C1C(=O)NC(=O)C12)c1ccc(F)cc1` (stereo not drawn), the growth was -12.8% (active).
For `Cc1ccc(C)c2c1C(O)(C#Cc1ccccc1)c1ccccc1C2(O)C#Cc1ccccc1` (stereo not drawn), the growth is 47.9%.
Regarding `C(/C=C/c1ccccc1)=Nc1ccc(CCc2ccc(N=C/C=C/c3ccccc3)cc2)cc1`, the growth was 115%.
On the same count and under the same terms, to `O=C(Cn1nnc2ccccc21)Nc1ccc(-c2nc3ccccc3s2)cc1` belongs 95.9%.
On to `CCCCCCCC/C=C\CCCCCCCCOc1ccc(CC(=O)NCC[N+](C)(C)C)cc1`, for which the growth was 86.5%.
The same measure, in the same setting: to `COc1cc(/C=C2\CN(S(=O)(=O)c3ccc(C)cc3)C/C(=C\c3cc(CN4CCCCC4)c(O)c(OC)c3)C2=O)cc(CN2CCCCC2)c1O` belongs -82.6% (active); to `Cc1ncc(C(=O)Nc2ccc(CN3CCN(C)CC3)c(C(F)(F)F)c2)cc1C#Cc1cnc(N)c2ccncc12`, -94% (active).
Same read-out and setting: under `COc1cc(C2=NN(C(C)=O)C(c3ccc(N(C)C)cc3)C2)cc(OC)c1OC` (stereo not drawn) stands 94.9%.
The same measure, in the same setting: to `COC1=CC(c2ccc[nH]2)=N/C1=C\c1[nH]c(C)c(CC(=O)OCc2ccccc2)c1C` belongs -21.3% (active); to `CCOC(=O)CSc1nc2sc3c(c2c(=O)n1-c1ccc([N+](=O)[O-])cc1)CCCCC3`, 77.3%; to `CN(C)c1ccc(C(=NO)c2ccc(N(C)C)cc2)cc1`, -43.2% (active).
As for `Cc1ccc(C(=O)c2ccc(CC(=O)N/N=C/c3ccc(O)cc3O)n2C)cc1`, the growth is 63.1%.
Regarding `N#C/C(=C\c1ccc(Br)cc1)c1cc2ccccc2[nH]1`, the growth was 99.1%.
Still for that read-out and setting: under `COc1ccc(-c2cn(-c3ccc(Cl)cc3)c(SCC(=O)c3ccc([N+](=O)[O-])cc3)n2)cc1` stands 79.5%; under `COc1ccc(Cc2nnc(Nc3nc4ccccc4s3)s2)cc1`, 96.8%.
`CCOC(=O)c1ccc2c(c1)c1c(C)c3ccncc3c(C)c1n2C`: the growth is 3.03% (active).
Regarding `Cc1nc2sc(C(=O)Nc3cccc(Cl)c3)c(N)c2cc1C(O)c1ccccc1` (stereo not drawn), the growth was 5.16% (active).
`COc1ccc(C2CC(c3ccc(Nc4nc(Nc5ccc(F)cc5)nc(Nc5ccc(F)cc5)n4)cc3)=NN2C(C)=O)cc1` (stereo not drawn): the growth is 92.1%.
In the case of `N#Cc1c(NC(=O)c2cccs2)[n+]([O-])c2ccc(Cl)cc2[n+]1[O-]`, the growth is 89.2%.
On the same count and under the same terms, to `CC(C)(C)c1cc(C=Nc2cccc(C(F)(F)F)c2)c(O)c(C(C)(C)C)c1` belongs 108%; to `N=c1sc(Cc2cc(Cl)ccc2Cl)cn1CC(=O)c1ccccc1`, -41.5% (active).
`COc1ccc(Nc2ncc(C(N)=O)c(NCCCNC(=O)C3CCC3)n2)cc1`: the growth is 84%.
The same measure, in the same setting: under `Cc1nn(-c2ccccc2)c(/N=C/N(C)C)c1/C=C/C(=O)c1ccc(Cl)cc1` stands 98.4%.
The same measure, in the same setting: to `COc1ccc2cc(-c3ccc(-c4ccc(C(=N)N)s4)s3)ccc2c1` belongs 0.918% (active).
In the case of `O=C1c2cccnc2C(=O)c2c1c(C(=O)OCCCN1CCCCC1)c1ccccn21`, the growth is -41.5% (active).
With `O[C@@H](c1cc(C(F)(F)F)nc2c(C(F)(F)F)cccc12)[C@H]1CCCCN1`, the growth was 73.1%.
Turning to `Cc1[nH]c(/C=C/C(=O)c2ccc(C(F)(F)F)c(F)c2)c(C)c1C(=O)NCC(C)C`, the growth is 103%.
The same measure, in the same setting: under `CCCCCCCCn1ccc2cc(NC(=O)Cn3cc(CN4CCCCCC4)nn3)ccc21` stands -85.3% (active).

The subject of another assay is SW-620 colon. The description is as above. Conditions: 10 µM unless noted.
`CCN1C(=O)N(CC)C2C1NN=c1s/c(=C\c3cc4ccccc4[nH]3)c(=O)n12` (stereo not drawn): the growth was 19.8%.
Turning to `CCN(CC)CCCNCc1cc(-c2ccccc2)nc2cc(Cl)ccc12`, the growth was -0.394% (active).
The same measure, in the same setting: under `CC[C@H](CC[C@@H](C)[C@H]1CC[C@H]2[C@@H]3CC[C@@H]4CC(=O)/C(=C\c5ccncc5)C[C@]4(C)[C@H]3CC[C@]12C)C(C)C` stands 102%; under `CCN(CC)c1ccc(/C=N\NC(=O)c2cccc(Nc3ccnc(C(F)(F)F)c3)c2)c(O)c1`, 35.4%; under `Cc1cscc(C)c1=S`, 50.5%.
On the same count and under the same terms, under `COC(=O)/C=C1/SC(=Nc2cccc(Cl)c2)N(CCc2c[nH]c3ccc(O)cc23)C1=O` stands 0.219% (active); under `O=C(CCCCCCCCC(=O)N/N=C\c1cc(Cl)ccc1O)N/N=C\c1cc(Cl)ccc1O`, 46.5%.
Same read-out and setting: under `COc1ccc(/C=C/C(=O)c2cc3c(N)c(C(=O)Nc4ccc(OC)cc4)sc3nc2C)cc1` stands 19.2%; under `CCCCCCOC(=O)CC1=C(C)/C(=C/c2[nH]c(-c3ccc[nH]3)cc2OC)N=C1C`, -74% (active); under `Cc1ccc(O)c(NC(=O)c2ccc(CNc3ccnc(C(F)(F)F)c3)cc2)c1`, 87%.
For the molecule `O=C1/C(=C/c2ccc(Br)cc2)COc2ccc(O)c(O)c21`, the growth was -35.9% (active).
The same measure, in the same setting: under `O=C(/C=C/C12c3ccccc3C(c3ccccc31)C1C(=O)NC(=O)C12)c1ccc(F)cc1` (stereo not drawn) stands 4.25% (active).
Same read-out and setting: under `Cc1ccc(C)c2c1C(O)(C#Cc1ccccc1)c1ccccc1C2(O)C#Cc1ccccc1` (stereo not drawn) stands 53.5%.
The same measure, in the same setting: under `C(/C=C/c1ccccc1)=Nc1ccc(CCc2ccc(N=C/C=C/c3ccccc3)cc2)cc1` stands 51.6%; under `O=C(Cn1nnc2ccccc21)Nc1ccc(-c2nc3ccccc3s2)cc1`, 94.5%; under `CCCCCCCC/C=C\CCCCCCCCOc1ccc(CC(=O)NCC[N+](C)(C)C)cc1`, 74.2%.
In the case of `COc1cc(/C=C2\CN(S(=O)(=O)c3ccc(C)cc3)C/C(=C\c3cc(CN4CCCCC4)c(O)c(OC)c3)C2=O)cc(CN2CCCCC2)c1O`, the growth is -77.5% (active).
Still for that read-out and setting: under `Cc1ncc(C(=O)Nc2ccc(CN3CCN(C)CC3)c(C(F)(F)F)c2)cc1C#Cc1cnc(N)c2ccncc12` stands -59.5% (active); under `COc1cc(C2=NN(C(C)=O)C(c3ccc(N(C)C)cc3)C2)cc(OC)c1OC` (stereo not drawn), 94.9%; under `COC1=CC(c2ccc[nH]2)=N/C1=C\c1[nH]c(C)c(CC(=O)OCc2ccccc2)c1C`, -6.46% (active).
Regarding `CCOC(=O)CSc1nc2sc3c(c2c(=O)n1-c1ccc([N+](=O)[O-])cc1)CCCCC3`, the growth was 81.3%.
As to `CN(C)c1ccc(C(=NO)c2ccc(N(C)C)cc2)cc1`, the growth was 13.4%.
For `Cc1ccc(C(=O)c2ccc(CC(=O)N/N=C/c3ccc(O)cc3O)n2C)cc1`, the growth was 42.2%.
For the molecule `N#C/C(=C\c1ccc(Br)cc1)c1cc2ccccc2[nH]1`, the growth was 93.4%.
As for `COc1ccc(-c2cn(-c3ccc(Cl)cc3)c(SCC(=O)c3ccc([N+](=O)[O-])cc3)n2)cc1`, the growth is 86.1%.
Regarding `COc1ccc(Cc2nnc(Nc3nc4ccccc4s3)s2)cc1`, the growth was 97.8%.
Same read-out and setting: to `CCOC(=O)c1ccc2c(c1)c1c(C)c3ccncc3c(C)c1n2C` belongs 0.329% (active); to `Cc1nc2sc(C(=O)Nc3cccc(Cl)c3)c(N)c2cc1C(O)c1ccccc1` (stereo not drawn), 33.1%.
Same read-out and setting: under `COc1ccc(C2CC(c3ccc(Nc4nc(Nc5ccc(F)cc5)nc(Nc5ccc(F)cc5)n4)cc3)=NN2C(C)=O)cc1` (stereo not drawn) stands 101%.
Same read-out and setting: to `N#Cc1c(NC(=O)c2cccs2)[n+]([O-])c2ccc(Cl)cc2[n+]1[O-]` belongs 85.3%; to `CC(C)(C)c1cc(C=Nc2cccc(C(F)(F)F)c2)c(O)c(C(C)(C)C)c1`, 101%.
For the molecule `N=c1sc(Cc2cc(Cl)ccc2Cl)cn1CC(=O)c1ccccc1`, the growth is 21.2%.
`COc1ccc(Nc2ncc(C(N)=O)c(NCCCNC(=O)C3CCC3)n2)cc1`: the growth is 50.9%.
Same read-out and setting: under `Cc1nn(-c2ccccc2)c(/N=C/N(C)C)c1/C=C/C(=O)c1ccc(Cl)cc1` stands 93.3%.
As for `COc1ccc2cc(-c3ccc(-c4ccc(C(=N)N)s4)s3)ccc2c1`, the growth is -64.3% (active).
With `O=C1c2cccnc2C(=O)c2c1c(C(=O)OCCCN1CCCCC1)c1ccccn21`, the growth is -60.1% (active).
With `O[C@@H](c1cc(C(F)(F)F)nc2c(C(F)(F)F)cccc12)[C@H]1CCCCN1`, the growth was 73.7%.
On the same count and under the same terms, to `Cc1[nH]c(/C=C/C(=O)c2ccc(C(F)(F)F)c(F)c2)c(C)c1C(=O)NCC(C)C` belongs 102%; to `CCCCCCCCn1ccc2cc(NC(=O)Cn3cc(CN4CCCCCC4)nn3)ccc21`, -78.3% (active).
